Assay [1] deals with Wnt5a (protein binding on small-molecule microarray). Nature of the assay: small molecules binding Wnt5a protein – biophysical, small-molecule microarray, 635/667 nm fluorescence, primary screen (AID 1142).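 Also: fluorescence read at 667 nm with signal to noise per printed feature.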 Particulars: 635 nm fluorescence, higher = more signal.
A short description of assay [2]: ATP-based viability of Huh7 replicon cells – cell-based, CellTiter-Glo luminescence, basal, 48 h, cytotoxicity control for HCV replication inhibitor project, primary screen (AID 1143).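 Also: Huh7 hepatoma cells carrying a hepatitis C replication reporter with no stimulus; test concentration not given here.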 As to conditions: higher = more signal, called active from +8 up or from −8 down. A general note: A replicon is a self-replicating genome or part of one, used to study replication in cells.

Assay [3] can be described thus: Pseudomonas biofilm growth suppression – PAO1 strain, BacTiter-Glo luminescence, LB-PBS, primary screen (AID 1144). Particulars: P. aeruginosa PAO1 biofilm, 12 h, higher = more signal.
Assay [4] in a line: basal CRE-LacZ reporter activity in PC12 – cell-based, unstimulated, primary screen (AID 1145). As to conditions: no forskolin, luminescence, 4.5 h, higher = more signal, called active from +8 up or from −8 down.
The nature of assay [5]: forskolin-driven CRE-LacZ activity in PC12 – cell-based, CRE-LacZ reporter, forskolin-stimulated, primary screen (AID 1146).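 Also: PC12 cells with 6xCRE LacZ reporter stimulated by forskolin 10 µM; beta-galactosidase reporter signal reflecting CREB driven transcription.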 As to conditions: luminescence, 4.5 h, higher = more signal, called active from +8 up or from −8 down.
Assay [6] has as its target Streptavidin (Streptomyces avidinii) (UniProt P22629). Nature of the assay: compounds binding control protein streptavidin – biophysical, small-molecule microarray, 635/667 nm fluorescence, artefact control for SMM compound annotation, primary screen (AID 1147).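 Also: signal reflects streptavidin binding to arrayed compounds as a control protein.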 Particulars: higher = more signal.
A short description of assay [7]: probe aInhba binding on compound microarray – biochemical, small-molecule microarray, 635/667 nm fluorescence, primary screen (AID 1148).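 Also: score merges 667nm spot fluorescence with signal-to-noise for antibody binding to printed compounds.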 Particulars: higher = more signal.
In assay [8] the target is Torsin-1A (Homo sapiens) (UniProt O14656). Nature of the assay: TOR1A wild-type binding on microarray – cell lysate, small-molecule microarray, lysate, 635/667 nm, primary screen (AID 1149). Particulars: COS7 hTOR1A-WT lysate, 635 nm fluorescence, higher = more signal.
For assay [9] the target is unchanged. Nature of the assay: torsin A mutant lysate binding on microarrays – cell lysate, small-molecule microarray, COS7 lysate, 635/667 nm fluorescence, primary screen (AID 1150).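 Also: score pools 667 nm emission and signal to noise measuring lysate protein binding.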 Particulars: COS7 hTOR1A mutant lysate, 635 nm fluorescence, higher = more signal.
In assay [10] the test system is Sonic hedgehog protein (Shh). Nature of the assay: Sonic hedgehog microarray binding compounds – biochemical, small-molecule microarray, 635/667 nm fluorescence, primary screen (AID 1151).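 Also: Shh protein binding to compounds spotted on small-molecule microarray slides; score combines spot fluorescence intensity with signal-to-noise across triplicate slides.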 Particulars: 635 nm fluorescence, higher = more signal.
The nature of assay [11]: optical density shifts of acrAB sulA E. coli – strain DRC41, OD650, 48 h, E. coli filamentation inducer project, primary screen (AID 1152).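 Also: E. coli MC1000 strain DRC41 lacking acrAB efflux pump and sulA.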 As to conditions: higher = more signal, called active from +8 up or from −8 down.
Assay [12] is described as follows: probe aLefty1 binding on compound microarray – biochemical, small-molecule microarray, 635/667 nm fluorescence, primary screen (AID 1153).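 Also: score merges spot fluorescence with signal-to-noise ratio from the scanned slide images.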 Particulars: higher = more signal.
Assay [13] can be described thus: plasmodial surface anion channel blockers, osmotic lysis – cell-based, P. falciparum Indochina, OD700, 1 h, primary screen (AID 1154). As to conditions: P. falciparum Indochina infected RBC osmotic lysis, higher = more signal, called active from +8 up or from −8 down.
Assay [14] in a line: plasmodial surface anion channel blockers, osmotic lysis – cell-based, P. falciparum Indochina, OD700, 2 h, primary screen (AID 1155).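 Also: lysis reports solute entry through the parasite surface anion channel PSAC.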 Particulars: P. falciparum Indochina infected erythrocytes, higher = more signal, called active from +8 up or from −8 down.
Assay [15] in a line: changes in parasitized red cell lysis, either direction – P. falciparum Indochina, OD700, 3 h, PSAC antagonist project, primary screen (AID 1156). Particulars: P. falciparum-infected erythrocytes, osmotic lysis, higher = more signal, called active from +8 up or from −8 down.
Assay [16] can be described thus: plasmodial surface anion channel blockers, osmotic lysis – cell-based, P. falciparum Indochina, OD700, 18 h, primary screen (AID 1157). As to conditions: P. falciparum Indochina infected erythrocytes, osmotic lysis OD700, 18 h; higher = more signal, called active from +8 up or from −8 down.
Assay [17] can be described thus: S6 kinase pathway phospho-S6 level changes – cell-based, A549, cytoblot, luminescence, serum-stimulated, primary screen (AID 1158).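 Also: serum-stimulated A549 lung adenocarcinoma cells; signal is phosphorylated S6 detected by cytoblot immunostaining with HRP secondary.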 Particulars: 5 h, higher = more signal.
The target in assay [18] is NADPH oxidase 2 (Homo sapiens) (UniProt P04839). Nature of the assay: compounds shifting NOX2 Amplex Red fluorescence – cell-based, HEK293-NOX2, PMA-stimulated, NOX inhibitor project, primary screen (AID 1159). Also: test concentration not given here. As to conditions: 45 min, higher = more signal, called active from +8 up or from −8 down.
For assay [19], the target named is NADPH oxidase 4 (Homo sapiens) (UniProt Q9NPH5). Nature of the assay: compounds shifting NOX4 Amplex Red fluorescence – cell-based, HEK293-NOX4, tetracycline-induced, NOX inhibitor project, primary screen (AID 1160). As to conditions: HEK293-NOX4, Amplex Red H2O2 fluorescence, 45 min; higher = more signal, called active from +8 up or from −8 down.
Assay [20] concerns the target NADPH oxidase 5 (Homo sapiens) (UniProt Q96PH1). Nature of the assay: compounds shifting NOX5 Amplex Red fluorescence – cell-based, HEK293-NOX5, NOX inhibitor project, primary screen (AID 1161). Particulars: HEK293-NOX5, ionomycin, 45 min, higher = more signal.

Activity calls are given as the source filed them. Unless noted, no rule for the calls is given here.

Chain of Streptavidin (Streptomyces avidinii) (P22629 whole entry, looked up): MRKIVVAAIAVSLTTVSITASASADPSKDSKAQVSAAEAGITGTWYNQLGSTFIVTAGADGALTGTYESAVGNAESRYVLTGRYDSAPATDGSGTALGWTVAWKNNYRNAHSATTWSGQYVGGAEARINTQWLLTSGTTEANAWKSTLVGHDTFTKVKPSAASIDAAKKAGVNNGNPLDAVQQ
Chain of NADPH oxidase 2 (Homo sapiens) (P04839 whole entry, looked up): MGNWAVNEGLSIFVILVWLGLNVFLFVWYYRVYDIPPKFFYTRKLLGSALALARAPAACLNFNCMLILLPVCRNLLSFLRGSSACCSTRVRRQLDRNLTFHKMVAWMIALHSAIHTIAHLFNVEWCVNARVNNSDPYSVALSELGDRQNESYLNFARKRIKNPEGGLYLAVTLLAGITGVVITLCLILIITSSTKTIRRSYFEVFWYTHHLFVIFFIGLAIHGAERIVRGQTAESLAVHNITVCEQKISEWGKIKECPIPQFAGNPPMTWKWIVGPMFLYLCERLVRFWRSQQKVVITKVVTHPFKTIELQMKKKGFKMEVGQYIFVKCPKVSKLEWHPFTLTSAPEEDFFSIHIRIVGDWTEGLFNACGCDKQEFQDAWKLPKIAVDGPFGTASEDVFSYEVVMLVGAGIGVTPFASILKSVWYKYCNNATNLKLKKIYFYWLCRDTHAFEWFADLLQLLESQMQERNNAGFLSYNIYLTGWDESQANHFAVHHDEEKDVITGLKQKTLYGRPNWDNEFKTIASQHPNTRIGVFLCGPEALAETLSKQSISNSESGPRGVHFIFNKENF
Chain of Torsin-1A (Homo sapiens) (O14656 whole entry, looked up): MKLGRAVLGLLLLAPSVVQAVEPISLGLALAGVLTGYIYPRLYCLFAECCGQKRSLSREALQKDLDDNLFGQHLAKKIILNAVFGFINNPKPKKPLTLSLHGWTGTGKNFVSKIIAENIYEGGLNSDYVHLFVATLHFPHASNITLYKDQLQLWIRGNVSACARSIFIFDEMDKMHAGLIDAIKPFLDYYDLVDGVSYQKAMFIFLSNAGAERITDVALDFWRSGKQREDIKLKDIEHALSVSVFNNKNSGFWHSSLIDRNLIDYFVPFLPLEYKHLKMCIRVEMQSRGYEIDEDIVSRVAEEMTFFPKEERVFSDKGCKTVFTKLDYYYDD
Chain of NADPH oxidase 5 (Homo sapiens) (Q96PH1 whole entry, looked up): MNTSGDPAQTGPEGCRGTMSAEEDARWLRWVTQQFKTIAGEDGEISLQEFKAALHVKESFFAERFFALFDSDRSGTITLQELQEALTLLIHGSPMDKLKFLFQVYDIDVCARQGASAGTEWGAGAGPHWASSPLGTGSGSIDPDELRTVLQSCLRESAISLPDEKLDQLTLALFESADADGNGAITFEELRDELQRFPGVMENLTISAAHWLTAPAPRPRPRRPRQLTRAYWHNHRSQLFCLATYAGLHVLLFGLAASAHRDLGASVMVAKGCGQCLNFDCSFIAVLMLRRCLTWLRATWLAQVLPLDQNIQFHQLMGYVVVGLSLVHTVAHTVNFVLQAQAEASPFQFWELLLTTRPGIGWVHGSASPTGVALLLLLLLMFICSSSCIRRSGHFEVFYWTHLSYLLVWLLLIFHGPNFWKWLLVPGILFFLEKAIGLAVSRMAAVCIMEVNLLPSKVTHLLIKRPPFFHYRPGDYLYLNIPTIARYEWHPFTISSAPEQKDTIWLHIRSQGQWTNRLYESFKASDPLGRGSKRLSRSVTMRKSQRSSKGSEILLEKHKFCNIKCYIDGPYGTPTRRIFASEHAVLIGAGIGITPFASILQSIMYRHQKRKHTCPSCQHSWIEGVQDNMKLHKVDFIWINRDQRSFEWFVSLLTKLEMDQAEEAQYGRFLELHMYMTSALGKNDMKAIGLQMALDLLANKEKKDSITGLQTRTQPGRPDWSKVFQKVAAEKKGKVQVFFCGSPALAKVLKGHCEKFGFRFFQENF
Chain of NADPH oxidase 4 (Homo sapiens) (Q9NPH5 whole entry, looked up): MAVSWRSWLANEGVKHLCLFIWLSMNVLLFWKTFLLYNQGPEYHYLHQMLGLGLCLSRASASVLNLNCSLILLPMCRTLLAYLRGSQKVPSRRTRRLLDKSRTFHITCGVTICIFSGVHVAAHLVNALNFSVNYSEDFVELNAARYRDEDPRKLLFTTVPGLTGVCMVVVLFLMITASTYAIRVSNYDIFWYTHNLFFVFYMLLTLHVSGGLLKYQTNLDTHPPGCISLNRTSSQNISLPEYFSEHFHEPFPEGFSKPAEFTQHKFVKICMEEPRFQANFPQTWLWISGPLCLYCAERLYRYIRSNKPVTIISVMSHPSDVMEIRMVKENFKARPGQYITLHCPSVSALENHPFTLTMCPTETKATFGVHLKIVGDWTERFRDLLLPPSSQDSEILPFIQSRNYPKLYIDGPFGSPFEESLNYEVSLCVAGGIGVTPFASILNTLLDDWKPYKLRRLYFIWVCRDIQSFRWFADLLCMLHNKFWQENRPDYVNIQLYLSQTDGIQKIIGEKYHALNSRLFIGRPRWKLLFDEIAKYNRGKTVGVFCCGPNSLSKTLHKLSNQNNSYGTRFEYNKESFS

Regarding `CC(=O)OC[C@H]1O[C@H](CCON=C(C)CCC(=O)OC[C@H]2O[C@H](C#Cc3ccccc3)C=C[C@@H]2Oc2ccc(C)cc2)C=C[C@@H]1OC(C)=O`, the composite z-score in [1] is 0.0159; in assay [6] it was 0.238; in assay [7], -0.231; in the assay with Torsin-1A (Homo sapiens) [8], 0.595; with Torsin-1A (Homo sapiens) [9] it was 0.139; in assay [10], 0.688. In assay [12], this molecule showed a composite z-score of 0.28. Also, the z-score was -0.474 (inactive) in assay [2]; 0.037 (inactive) in [3]; 0.894 (inactive) in [4]; 0.452 (inactive) in [5]; 0.604 (inactive) in assay [11]; 8.85 (active) in assay [13]. For the same molecule, the z-score in [14] was 1.43 (inactive); in [15] it was 1.02 (inactive); in [16], 0.931 (inactive); in assay [17], -0.987; in assay [18] it was -0.772 (inactive); in [19], 0.384 (inactive). The z-score in assay [20] was -1.64.

In the case of `CCCCc1nc2c(c3c1C[C@H](C)OC3)CN(CCC(C)C)CC2`, the composite z-score in [1] was 0.122; in assay [6], 0.0392; in assay [7], -0.0074; in the assay with Torsin-1A (Homo sapiens) [8], 0.888; with Torsin-1A (Homo sapiens) [9], 0.622; in [10], 0.992. The composite z-score in assay [12] is -0.106. Also, the z-score in assay [2] is -0.262 (inactive); in assay [3] it was -0.578 (inactive); in assay [4] it was 7.7 (inactive); in assay [5], -1.14 (inactive); in assay [11], -0.192 (inactive); in [13] it was 1.35 (inactive). Besides, the z-score in [14] is 0.977 (inactive); in assay [15], 0.816 (inactive); in assay [16], 0.589 (inactive); in assay [17] it was 0.171; in [18] it was 0.35 (inactive); in assay [19], 0.315 (inactive). Moreover, in assay [20], the z-score amounted to 0.776.

For `CCN1C(=O)[C@H]2[C@H]3[C@H](O)[C@H](O)CC(=NOCc4ccccc4)[C@@H]3CC[C@H]2C1=O`, the composite z-score is -0.0713 in [1]; -0.0346 in [6]; -0.0575 in assay [7]; 0.962 with Torsin-1A (Homo sapiens) [8]; 0.236 with Torsin-1A (Homo sapiens) [9]; 0.531 in assay [10]. For the same molecule, the composite z-score in assay [12] stood at 0.0224. Further, the z-score is -0.672 (inactive) in [2]; 0.855 (inactive) in [3]; 1.42 (inactive) in [4]; 0.479 (inactive) in assay [5]; 0.401 (inactive) in assay [11]; 0.425 (inactive) in assay [13]. Also, the z-score is -1.09 (inactive) in assay [14]; -0.0231 (inactive) in assay [15]; -2.2 (inactive) in assay [16]; 2.27 in [17]; -0.521 (inactive) in [18]; -0.0627 (inactive) in [19]. The z-score in assay [20] is 0.388.

With `O[C@@H](Cc1ccccc1)[C@H]1C2C=CCCC(c3ccccc3)=C2CN1Cc1cccc(Cl)c1` (stereo not given in full), the composite z-score in assay [1] was found to be 0.0825; in assay [6] it was 0.26; in assay [7], 0.0355; with Torsin-1A (Homo sapiens) [8] it was 0.762; in the assay with Torsin-1A (Homo sapiens) [9] it was 0.144; in assay [10], 0.733. In [12], the composite z-score is -0.104. In addition, the z-score in assay [2] is -1.31 (inactive); in assay [3] it was -0.577 (inactive); in assay [4], 2.58 (inactive); in assay [5] it was 1.44 (inactive); in assay [11], 3.28 (inactive); in assay [13], 4.33 (inactive). Besides, the z-score in assay [14] is 0.669 (inactive); in assay [15] it was 1.16 (inactive); in assay [16] it was 0.476 (inactive); in assay [17] it was 0.459; in [18], -0.384 (inactive); in assay [19], -0.868 (inactive). In [20], the z-score is -0.41.

The record behind these values is PubChem BioAssay.
